Inconclusive results are not listed. Activity calls are given as the source filed them. Calls follow the shape of the dose curve; as a rule, active = well fitted curve in the direction sought with a large enough effect; inconclusive = small, poorly fitted or top-dose-only effect, or another doubt; inactive = no such curve, though single readings can be large; an effect the other way counts as inactive or inconclusive.
Experiments:
[1] = NS1 protein of Zika virus - qHTS assay to identify small molecule inhibitors in human HEK 293 cells (AID 1347053); also: series mostly up to about 46 µM; nearly all actives have a fitted effect of over 55% in size
Outline: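 HEK 293; 20 h pre-culture, 37 C/5% CO2; cpd 1 h pre-infection; ZIKV MR766, MOI = 0.5, 24 h, 37 C; TR-FRET NS1 readout (two anti-NS1 Abs); norm. to no-virus vs infected.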

[2] = qHTS of pediatric cancer cell lines to identify multiple opportunities for drug repurposing: Primary screen for TC32 cells (AID 1347089); also: nearly all actives have a fitted effect of over 60% in size
Outline: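 In the primary qHTS, MIPE compounds were tested at 11 concentrations (0.78 nM to 46 µM) and NPC compounds at 8 (0.59 nM to 46 µM) on TC32 cells for 48 h. CellTiter-Glo luminescence gave viability.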

[3] = qHTS of pediatric cancer cell lines to identify multiple opportunities for drug repurposing: Primary screen for DAOY cells (AID 1347090); also: series mostly up to about 46 µM; nearly all actives have a fitted effect of over 55% in size
Outline: (§1)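 Eight- or eleven-point concentration series, 48 h treatment at 37 degrees C in growth media; readout CellTiter-Glo luminescence. Potency and efficacy were taken from the concentration-response curves.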

[4] = qHTS of pediatric cancer cell lines to identify multiple opportunities for drug repurposing: Primary screen for SJ-GBM2 cells (AID 1347091)
Outline: as §1

[5] = qHTS of pediatric cancer cell lines to identify multiple opportunities for drug repurposing: Primary screen for A673 cells (AID 1347092); also: nearly all actives have a fitted effect of over 45% in size
Outline: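 48 h compound exposure, A673, 500-1,000 cells/well, 37 degrees C/5% CO2. MIPE: 11-point, 0.78 nM-46 µM; NPC: 8-point, 0.59 nM-46 µM (final). Readout CellTiter-Glo luminescence after 15 min RT.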

Measured: Potency

CC(C)C(C)(C)C(C)(C)C(C)(C)S
inactive: all assays above

CCOC(=O)c1ccc(NC(=O)CN2CCCCC2)cc1
inactive: all assays above

CC(C)(C)C(O)/C=C/c1ccc2c(c1)OCO2 (centres undefined)
inactive: all assays above

OCc1cccnc1
inactive: all assays above

COc1ccc2c(c1)c(CC(=O)OC/C=C(\C)CC/C=C(\C)CCC=C(C)C)c(C)n2C(=O)c1ccc(Cl)cc1
inactive: all assays above

O=C(CCCl)NCCc1ccccc1
inactive: all assays above

CC(=O)OCC[N+](C)(C)C
inactive: all assays above

CC(NN)c1ccccc1 (centres undefined)
inactive: all assays above

Cc1[nH]cnc1-c1ccc(Cl)cc1
inactive: all assays above

O=C1CCCc2c(O)cccc21
inactive: all assays above

c1ccc2c(c1)CCc1ccccc1N2
inactive: all assays above

CC(C)Cc1ccc(C(C)C(=O)OCc2ccccn2)cc1 (centres undefined)
inactive: all assays above

CCN1CCN(C(=O)N[C@@H](C(=O)N[C@@H]2C(=O)N3[C@@H]2SC(C)(C)[C@H]3C(=O)O)c2ccccc2)C(=O)C1=O
inactive: all assays above

CC(=O)N(CC(=O)N(C)C)c1ccccc1
inactive: all assays above

C=C(C)C(=O)OCC(O)CO (centres undefined)
inactive: all assays above

C/C(=C1\CCOC(=O)S1)N(C=O)Cc1cnc(C)nc1N
inactive: all assays above

CC(=O)OCC(=O)[C@@]1(O)CCC2C3CCC4=CC(=O)CC[C@]4(C)C3[C@@H](O)C[C@@]21C (some centres undefined)
inactive: all assays above

O=C(CCCCC(=O)Nc1c(I)cc(I)c(C(=O)O)c1I)Nc1c(I)cc(I)c(C(=O)O)c1I
inactive: all assays above

Nc1c(NC/C=C\COc2cc(CN3CCCCC3)ccn2)c(=O)c1=O
inactive: all assays above

CN(C)CCCOC1(Cc2ccccc2)CCCCCC1
inactive: all assays above

CCc1cc(S(=O)(=O)O)c2cc(C(C)C)cccc1-2
inactive: all assays above

CC(=O)[C@@]1(O)CC[C@H]2[C@@H]3C[C@H](C)C4=CC(=O)CC[C@]4(C)[C@H]3CC[C@@]21C
inactive: all assays above

COc1cc2c(cc1OC)CN(C(=O)[C@H](C)N[C@@H](CCc1ccccc1)C(=O)O)[C@H](C(=O)O)C2
not listed: [4]
inactive: all other assays above

COc1ccc2cc(C=O)ccc2c1
inactive: all assays above

N#CSCC(=O)O
inactive: all assays above

OC1(c2ccccc2)CCNCC1
inactive: all assays above

COC(=O)c1cc(Cl)ccc1NS(=O)(=O)C(F)(F)F
inactive: all assays above

CN1Cc2cc(C(=O)N3CCC(C4CCNCC4)CC3)ccc2NC(CC(=O)O)C1=O (centres undefined)
inactive: all assays above

Cc1cnc(NS(=O)(=O)c2ccc(N)cc2)nc1
inactive: all assays above

COCCc1ccccn1
inactive: all assays above
